TDP1 cell CPT: growth inhibition of DT40 Tdp1-/-;hTDP1 cells with camptothecin (screen for TDP1 inhibitors); chicken DT40 Tdp1-/-;hTDP1 cells + 20 nM CPT, ATP luminescence, 48 h; Potency, µM (series often up to 46.2 µM), hits mostly inhibitors; hit rate 12% among 420,000; also: nearly all actives have a fitted effect of over 55% in size
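Chicken DT40 Tdp1-/- cells complemented with human TDP1, 400 cells/well, exposed to compounds plus 20 nM camptothecin for at least 48 h at 37 C; viability read as ATP content by CellTiter-Glo luminescence.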
Six1-Eya2 inh: blocks human Six1 binding to Eya2 | Q15475+O00167 | AlphaScreen GST-Six1/His-Eya2 binding, biochemical; hits give low values | activity change, % (test concentration not listed) | hit rate 0.56% among 360,000 | AID 651725; in the data active = activity change below about -65%; inconclusive = mostly about -30% to -63%
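Six1/Eya2 binding was read as AlphaScreen signal after compounds were pinned into GST-Six1 plus His-tagged Eya2 (5X stock 250/500 nM) in pH 8.0 Tris/NaCl/TCEP buffer, beads added, then incubated 1 h, 37 C, dark.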
IL1B secr inh: blocks inflammasome-driven IL-1 beta release; THP-1 LPS/ATP IL-1B secretion, AlphaLISA, 16 h; hits give low values; activity change, % at 57.5 µM; hit rate 4.7% among 360,000; in the data active = activity change below about -50%; inconclusive = mostly about -30% to -49%
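THP-1 cells pretreated 1 hr with compounds (up to 57.5 uM final), then stimulated with LPS (250 ng/mL final) plus ATP (1.25 mM final); secreted IL-1B measured by AlphaLISA after 16 hr, decreased signal indicating inhibition.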
TDP1 block: inhibitors of human tyrosyl-DNA phosphodiesterase TDP1. AID 485290. recombinant TDP1, AlphaScreen DNA substrate cleavage. hit rate 0.28% among 350,000. Q9NUW8. Potency, µM (doses to about 130 µM), hits mostly inhibitors; also: nearly all actives have a fitted effect of over 40% in size
Target sequence (Q9NUW8 whole entry, looked up): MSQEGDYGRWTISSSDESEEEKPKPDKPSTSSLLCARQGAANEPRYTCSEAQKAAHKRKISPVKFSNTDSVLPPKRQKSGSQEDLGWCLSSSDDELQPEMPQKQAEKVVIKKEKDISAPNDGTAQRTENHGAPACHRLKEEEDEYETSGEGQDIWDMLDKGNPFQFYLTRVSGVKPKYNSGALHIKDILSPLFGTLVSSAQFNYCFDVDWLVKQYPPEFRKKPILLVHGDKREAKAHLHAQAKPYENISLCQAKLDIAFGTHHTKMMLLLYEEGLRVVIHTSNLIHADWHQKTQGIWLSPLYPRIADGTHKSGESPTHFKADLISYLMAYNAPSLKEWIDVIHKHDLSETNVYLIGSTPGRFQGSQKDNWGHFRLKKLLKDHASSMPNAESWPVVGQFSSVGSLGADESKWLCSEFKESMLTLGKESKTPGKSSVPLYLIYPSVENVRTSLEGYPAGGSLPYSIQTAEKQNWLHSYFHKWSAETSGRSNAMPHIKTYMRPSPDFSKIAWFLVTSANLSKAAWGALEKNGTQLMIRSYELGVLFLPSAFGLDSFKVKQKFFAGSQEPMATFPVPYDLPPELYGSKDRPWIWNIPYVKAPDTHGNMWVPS
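Here, a 5' biotin and 3' phosphotyrosine-FITC DNA oligonucleotide reports Tdp1 activity: intact substrate bridges AlphaScreen beads, while cleavage leaves a 3' phosphate and drops signal. All incubations at room temperature.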
DT40 TDP1 no CPT: qHTS for Inhibitors of human tyrosyl-DNA phosphodiesterase 1 (TDP1): qHTS in cells in absence of CPT; hit rate 15% among 420,000; Potency, µM (titrated, usually from 46.2 µM), hits mostly inhibitors; DT40 Tdp1-/- hTDP1 cells, no CPT, ATP luminescence, 48 h; also: nearly all actives have a fitted effect of over 55% in size
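Chicken DT40 Tdp1-/- cells stably complemented with human TDP1 were seeded at 400 cells/well with DMSO in place of 20 nM camptothecin. After compound pinning, cells grew at least 48 hr at 37 °C; viability read by CellTiter-Glo luminescence.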
CtBP-E1A inh: CtBP/E1A binding inhibition; AlphaScreen GST-E1A/His-CtBP binding, 1536-well; hits give low values; activity change, % (concentration not given with the values); hit rate 0.49% among 340,000; AID 651724; in the data active = activity change below about -65%; inconclusive = mostly about -30% to -63%
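Protein mix (5X: 125 nM each GST-E1A, His-CtBP) was incubated with pinned compound 2 h at 37 deg C in dark, in 50 mM Tris pH 8.0 buffer with 300 mM NaCl. Glutathione donor and nickel acceptor beads followed; AlphaScreen signal read after 1 h.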
A number is an active result; i = inactive; ? = inconclusive; nt = not tested or not shown. A selection: hits, their analogues and other compounds. The true share with any hit is near 18%. Unless noted, calls follow the shape of the dose curve; as a rule, active = well fitted curve in the direction sought with a large enough effect; inconclusive = small, poorly fitted or top-dose-only effect, or another doubt; inactive = no such curve, though single readings can be large; an effect the other way counts as inactive or inconclusive.

SMILES	TDP1 cell CPT	Six1-Eya2 inh	IL1B secr inh	TDP1 block	DT40 TDP1 no CPT	CtBP-E1A inh
CC(C)(C)OC(=O)N1CCC(c2c(C(=O)NC3CC3)cnn2-c2ccccc2)CC1	i	i	i	i	i	i
Cc1cc(C)c2oc(=O)cc(CN3CCN(Cc4ccccc4)CC3)c2c1	18µM	i	i	nt	?	nt
COc1ccc(Br)cc1CNC(=O)CCSCc1ccc(Cl)cc1	?	nt	nt	i	26µM	nt
CC(C)(Cc1c[nH]c2ccccc12)NCC(O)COc1ccccc1C#N (stereo not drawn)	21µM	nt	nt	i	24µM	nt
CC(C)N(C(=O)CSc1nc(Cc2ccccc2)nc2ccccc12)C(C)C	?	i	i	nt	?	i
O=C(NCc1ccccc1Cl)c1ccc(S(=O)(=O)NCc2ccco2)cc1	i	i	i	i	i	i
COC(=O)N/N=C/c1ccccc1Cl	i	i	i	i	i	i
CN(C(=O)c1ccc(NC(=O)Cc2ccc(NC(=O)C3CCN(C(=O)C4CCCCC4)CC3)cc2)cc1)C1CC1	?	i	-61	i	?	i
CCOC(=O)CC1C(=O)NCCN1C(=O)NC1CCCCC1 (stereo not drawn)	i	i	i	i	i	i
COC(=O)c1ccc(NC(=O)N2CCc3c([nH]c4ccccc34)C2c2ccc(C)cc2)cc1 (stereo not drawn)	?	nt	nt	i	5.8µM	nt
Cc1ccc(S(=O)(=O)Oc2cccc(N3C(=O)C4CC=CCC4C3=O)c2)cc1 (stereo not drawn)	16µM	i	i	i	?	i
O=C(NNC(=S)NC(=O)c1ccccc1)c1ccc(O)cc1	16.4µM	i	i	nt	9.2µM	i
COCCCNc1ccn2nc(-c3cc(OC)c(OC)c(OC)c3)cc2n1	?	i	i	nt	?	i
Cc1ccc(N2CC(NS(=O)(=O)c3cc(F)ccc3F)CC2=O)cc1C (stereo not drawn)	i	i	i	nt	i	i
COc1ccccc1CNC(=O)CCS(=O)(=O)c1ccc2c(c1)oc(=O)n2C	i	nt	nt	i	i	nt
O=C(NCCc1ccccc1)c1ccc(-c2ccc(F)cc2)o1	i	i	-53.6	i	i	i
COc1cc(CNC(=O)Nc2nc(C(N)Cc3ccc(Cl)cc3)cs2)cc(OC)c1OC (stereo not drawn)	?	i	-74	nt	18µM	i
O=S(=O)(c1cccs1)N1CCN(c2nc(-c3cccs3)nc3ccccc23)CC1	?	nt	nt	i	20µM	nt
Cc1cccc2cc(CN(Cc3cccs3)C3(c4nnnn4C4CCCC4)CCCC3)c(=O)[nH]c12	?	i	i	i	21µM	i
CC(=O)c1ccc(S(=O)(=O)NCC(=O)NC(c2nc3ccccc3[nH]2)C(C)C)cc1 (stereo not drawn)	?	i	i	i	?	i
O=C(O)CCCNC(=O)/C(=C\C=C\c1ccccc1)NC(=O)c1ccccc1Cl	i	i	i	i	i	i
Cc1c(N2C(=O)C3C4C=CC(C4)C3C2=O)c(=O)n(-c2ccccc2)n1C (stereo not drawn)	i	i	i	nt	i	i
Cc1cc(Cl)cc(Cl)c1OCCCCN(C)C	?	i	i	i	18.4µM	i
Cc1ccc(C(C)n2cc(C(=O)NCCN3CCN(C)CC3)nn2)cc1 (stereo not drawn)	i	i	i	i	i	i
Cc1ccc(-c2nc3sc(CCNC(=O)c4ccc(C)c(C)c4)c(C)n3n2)cc1	i	nt	nt	i	i	nt
SMILES	TDP1 cell CPT	Six1-Eya2 inh	IL1B secr inh	TDP1 block	DT40 TDP1 no CPT	CtBP-E1A inh
COc1ccc(/C=C/C(=O)Nc2cccc(F)c2)cc1S(=O)(=O)N1CCOCC1	?	i	?	i	?	i
Clc1ccccc1COc1ccc(/C=N/n2cnnc2)cc1	?	i	i	79µM	?	i
CCCCN(C(=O)c1cc(CC)c(C)s1)c1c(N)n(CC(C)C)c(=O)[nH]c1=O	i	i	i	i	i	i
O=C(Nc1ccc(Cl)cn1)c1ccc([N+](=O)[O-])o1	2.31µM	i	-225.6	i	14.6µM	i
CC(=O)OCC1=C[C@@H]2OC(=O)C3=CO[C@@H](O[C@@H]4O[C@H](CO)[C@@H](O)[C@H](O)[C@H]4O)[C@H]1[C@@H]32	i	i	i	i	i	i
COC(=O)[C@@]1(Sc2ccc(C)cc2)CC(=O)N(c2ccc3c(ccn3C)c2)[C@@H]1c1ccccc1	?	i	i	nt	?	i
O=C(Nc1ccccc1C(F)(F)F)C1(S(=O)(=O)c2ccc(Cl)cc2)CC1	i	nt	nt	i	i	nt
Cc1cc(-n2c(C)cc(C(=O)COc3ccccc3[N+](=O)[O-])c2C)no1	16.4µM	i	i	i	23.1µM	i
O=C(N/N=C/c1cccs1)c1cc(-c2ccncc2)nc2ccccc12	0.581µM	i	i	i	0.581µM	i
CCCCN(CC)S(=O)(=O)c1ccc(C(=O)N=c2sc3cc(NC(C)=O)ccc3n2C)cc1	8.2µM	i	i	i	16.4µM	i
CCNC(=O)NC(=O)CSc1ccc(S(=O)(=O)N(C)C2CCCCC2)cn1	?	i	i	i	i	i
COC(=O)c1cc(COc2ccc3oc(C)c(C(=O)OC)c3c2)c(C)o1	?	i	i	i	?	i
CCC[C@@H](OS(N)(=O)=O)[C@@H](Cc1ccccc1)C(=O)OCC	i	i	i	nt	i	i
c1ccc(-c2nc(NCC3CC3)nc3ccsc23)cc1	16.4µM	i	i	nt	?	i
O=C(NC(c1ccc(Cl)cc1)c1ccsc1)C1CCN(Cc2cccc(Cl)c2)CC1 (stereo not drawn)	5.17µM	i	i	nt	4.61µM	i
C=C(C)Cn1c(CCn2c3ccccc3c3ccccc32)n[nH]c1=S	9.2µM	i	i	i	5.8µM	i
COc1ccccc1CNc1ncncc1-c1ccccc1CN(C)C	i	nt	nt	i	?	nt
CC(=O)Nc1ccc(C=C(C(C)=O)C(C)=O)cc1	i	i	?	nt	?	i
CCCCn1nnnc1C(c1ccccc1)N1CCN(c2cccc(C)c2C)CC1 (stereo not drawn)	?	i	i	nt	16µM	i
COc1ccc(OC)c(S(=O)(=O)N2CCc3ccccc3C2)c1	i	i	i	i	?	nt
CCNc1nc(CN2CCCCC2)nc2scc(-c3ccccc3)c12	12µM	i	-91	i	16µM	i
CCCCOc1ccc(C(=O)N2CCCC2)cc1	i	i	i	i	i	i
Cc1ccc(Cn2ccsc2=NC(=O)COC(=O)c2ccc(NC(=O)CC#N)cc2)cc1	?	i	i	nt	16µM	i
O=C(COc1ccccc1)Nc1cccc(-c2ccc(N3CCOCC3)nn2)c1	?	i	i	nt	9.2µM	i
CCOC(=O)c1ccc(NC(=O)c2cc(S(=O)(=O)N3CCOCC3)cn2C)cc1	?	i	i	nt	?	i
CC(OC(=O)c1nn(C)c(=O)c2ccccc12)C(=O)NC1CCCCC1C (stereo not drawn)	i	i	i	i	i	i
COCCn1c(SCC(=O)N2CCN(c3ccccc3)CC2)nc2c(c1=O)SC(C)C2 (stereo not drawn)	21µM	i	i	nt	18µM	i

High-throughput results (PubChem BioAssay)
